Experimental data from PubChem BioAssay (NCI).
The panel holds about 83,000 compounds, 20% with a hit somewhere; the sample as a whole holds those more often.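 Growth was measured after 48 h exposure to one concentration of compound in 96-well plates. Values under 10 count as active.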 Values without a mark were called inactive. The source made the active and inactive calls.

Tested on: PC-3 prostate
Experiment: NCI-60 one-dose screen, 48 h (100 = growth as untreated, 0 = no growth, -100 = all killed)
Settings: 10 µM unless noted

| Compound | growth |
| --- | --- |
| NCCCOc1cc2ccccc2cc1C(=O)Nc1ccc(Cl)cc1OC(=O)c1cc2ccccc2cc1OCCCN | -93% (active) |
| CCCCCCCCCCCCCCCCNC(=S)N/N=C/c1ccc(O)cc1O | 63.5% |
| CC1(C)N=C(N)N=C(N)N1c1cccc(CCCCOc2ccccc2)c1 | -6.9% (active) |
| CCCC(C)c1cc(Cc2cc(Cl)cc(Cl)c2O)c(O)c(Cc2cc(Cl)cc(Cl)c2O)c1 (stereo not given) | 3.76% (active) |
| Oc1ccc(Br)cc1/C=N/NC(=S)NC12CC3CC(CC(C3)C1)C2 | -19% (active) |
| Cc1ccc([C@@H]2C[C@H](O)Cc3ccccc3N2)s1 | 92% |
| Cc1c(Cc2ccccc2)c(=O)oc2c(C)c(OCC(=O)n3nc(C#N)cc3N)ccc12 | 89% |
| N#CCc1ncc(-c2ccc(C(F)(F)F)cc2)c(NC2CCCCCC2)n1 | -3.13% [100 µM] (active) |
| CCC1(CC)C(OC)NC(Br)=C(C#N)C1(C#N)C(N)=O (stereo not given) | 107% |
| CC1(C)Oc2cc3oc(=O)ccc3cc2C[C@@H]1OCCOS(=O)(=O)c1ccc(C#N)cc1 | 87.3% |
| CC(C)CCCCCOC(=O)c1ccccc1SSc1ccccc1C(=O)OCCCCCC(C)C | 88.6% |
| C=C(NC(=O)[C@H](C(C)C)N(C)c1cccc2[nH]ccc12)C(=O)OC | 101% |
| O=C(NC1CCN(Cc2ccccc2)CC1)c1cc(-c2cccnc2)nc2ccc(Cl)cc12 | 69.2% |
| Cc1c(CN(C)C)cc(C(C)C)cc1C(C)C | 109% |
| Nc1ccc(S(=O)(=O)c2ccc(NO)cc2)cc1 | 96.8% |
| CCOC(=O)C1=C(C(F)(F)F)NC(=S)NC1CN1C(=O)c2ccccc2C1=O (stereo not given) | 90.5% |
| CC(=O)NCCN | 92.3% |
| COc1ccc(Cn2cc3c(c2)-c2oncc2CC3)cc1OC | 25.5% |
| Cc1ccc(C(=O)Nc2ccc(CN3CCN(C)CC3)c(C(F)(F)F)c2)cc1C#Cc1cncc2ncccc12 | -69.3% (active) |
| Cc1nc2c(nnn2-c2ccccc2)c2nc(-c3ccc(Cl)cc3)oc(=O)c12 | 105% |

| Compound | growth |
| --- | --- |
| CC(=O)Nc1nc(C)c(C(=O)N/N=C/c2cccs2)s1 | 101% |
| CCCC(CCC)Oc1ccc(CCCC2=C(O)c3ccccc3C(=O)C2=O)cc1 | 27.7% |
| COc1ccc(-c2cc(C#N)c(NNC(C)=O)[nH]2)cc1 | 115% |
| CCCCCCCCCCCCCCCCCC(=O)Nc1ccc(O)cc1 | 66.6% |
| COc1ccc2c(N)ncc(C#Cc3cc(C(=O)Nc4ccc(CN5CCN(C)CC5)c(C(F)(F)F)c4)cnc3C)c2c1 | -69.4% (active) |
| COC(=O)C1CC(=O)N(C(=O)Nc2ccc(Cl)cc2Cl)C1 (stereo not given) | 95.2% |
| COC(=O)CC(=O)C(=O)OC | 99.8% |
| COc1ccc(C2=NN(C(=O)c3cc(-c4ccc(C)cc4)nc4ccccc34)C(c3cc(-c4ccccc4)nn3-c3ccccc3)C2)cc1 (stereo not given) | 74.7% |
| O=C(Nc1cccc(Cn2c(=O)[nH]c3ccc(Oc4ncccn4)cc3c2=O)c1)c1ccc(Cl)cc1 | 46.2% |
| CC(=O)Nc1ccc(CC#N)cc1Br | 95.6% |
| CC1=C[C@@H]2c3c(c(O)c(O)c4oc5cc(O)cc(O)c5c(=O)c34)[C@@H](c3cc(O)c(O)c4oc5cc(O)cc(O)c5c(=O)c34)[C@@H]2C(C)(C)C1 | 2.82% (active) |
| Brc1c(-c2ccncc2)nc2n1CCS2 | 84.5% |
| CC(C)(C)c1ccc(OCCOC(=O)CBr)cc1 | 110% |
| NC(N)=Nc1ccc(/C=C2\C=Cc3ccccc32)cc1 | 51.9% |
| O=C(Cc1ccccc1[N+](=O)[O-])c1ccc2c(c1)OCO2 | 96.8% |
| N#Cc1c(N)nc(Nc2nc3ccccc3[nH]2)nc1-c1ccc(Cl)cc1 | 94.8% |
| Oc1ccc(CN(Cc2ccc(C(F)(F)F)cc2)Cc2ccc(O)c3ncccc23)c2cccnc12 | 12.9% |
| CCC(C)C1NC(=O)C(CC(C)C)NC(=O)C(C)NC(=O)C(C(C)C)NC(=O)C(CCCCN)NC(=O)C(CC(C)C)NC(=O)C(C(C)C)NC(=O)[C@H](C)NC(=O)C(C(C)CC)NC(=O)C(CCCN=C(N)N)NC(=O)C(CCCCN)NC(=O)C(CCCN=C(N)N)NC(=O)C(CCCCN)NC(=O)C([C@H](C)CC)NC(=O)C(CCCCN)NC1=O (stereo not given in full) | -4.78% (active) |
| COC(=O)c1ccc(C(=Nc2ccc(N(C)C(=O)CN3CCN(C)CC3)cc2)c2c(O)[nH]c3ccc(C(=O)OC)cc23)cc1 | 28.8% |
| O=C(C(=O)N1CCOCC1)c1ccc(O[C@H]2O[C@H](CO)[C@@H](O)[C@H](O)[C@@H]2O)cc1 | 88.8% |

Tested on: SK-MEL-5 melanoma
Experiment: as above
Settings: 10 µM unless noted

| Compound | growth |
| --- | --- |
| NCCCOc1cc2ccccc2cc1C(=O)Nc1ccc(Cl)cc1OC(=O)c1cc2ccccc2cc1OCCCN | -96.1% (active) |
| CCCCCCCCCCCCCCCCNC(=S)N/N=C/c1ccc(O)cc1O | 63.4% |
| CC1(C)N=C(N)N=C(N)N1c1cccc(CCCCOc2ccccc2)c1 | 17.9% |
| CCCC(C)c1cc(Cc2cc(Cl)cc(Cl)c2O)c(O)c(Cc2cc(Cl)cc(Cl)c2O)c1 (stereo not given) | -58.5% (active) |
| Oc1ccc(Br)cc1/C=N/NC(=S)NC12CC3CC(CC(C3)C1)C2 | 28.6% |
| Cc1ccc([C@@H]2C[C@H](O)Cc3ccccc3N2)s1 | 105% |
| Cc1c(Cc2ccccc2)c(=O)oc2c(C)c(OCC(=O)n3nc(C#N)cc3N)ccc12 | 103% |
| N#CCc1ncc(-c2ccc(C(F)(F)F)cc2)c(NC2CCCCCC2)n1 | 22.9% [100 µM] |
| CCC1(CC)C(OC)NC(Br)=C(C#N)C1(C#N)C(N)=O (stereo not given) | 109% |
| CC1(C)Oc2cc3oc(=O)ccc3cc2C[C@@H]1OCCOS(=O)(=O)c1ccc(C#N)cc1 | 93.6% |
| CC(C)CCCCCOC(=O)c1ccccc1SSc1ccccc1C(=O)OCCCCCC(C)C | 96.2% |
| C=C(NC(=O)[C@H](C(C)C)N(C)c1cccc2[nH]ccc12)C(=O)OC | 99.4% |
| O=C(NC1CCN(Cc2ccccc2)CC1)c1cc(-c2cccnc2)nc2ccc(Cl)cc12 | 50.2% |
| Cc1c(CN(C)C)cc(C(C)C)cc1C(C)C | 104% |
| Nc1ccc(S(=O)(=O)c2ccc(NO)cc2)cc1 | 102% |
| CCOC(=O)C1=C(C(F)(F)F)NC(=S)NC1CN1C(=O)c2ccccc2C1=O (stereo not given) | 103% |
| CC(=O)NCCN | 108% |
| COc1ccc(Cn2cc3c(c2)-c2oncc2CC3)cc1OC | 9.72% (active) |
| Cc1ccc(C(=O)Nc2ccc(CN3CCN(C)CC3)c(C(F)(F)F)c2)cc1C#Cc1cncc2ncccc12 | -99.3% (active) |
| Cc1nc2c(nnn2-c2ccccc2)c2nc(-c3ccc(Cl)cc3)oc(=O)c12 | 103% |

| Compound | growth |
| --- | --- |
| CC(=O)Nc1nc(C)c(C(=O)N/N=C/c2cccs2)s1 | 97.7% |
| CCCC(CCC)Oc1ccc(CCCC2=C(O)c3ccccc3C(=O)C2=O)cc1 | 13.1% |
| COc1ccc(-c2cc(C#N)c(NNC(C)=O)[nH]2)cc1 | 105% |
| CCCCCCCCCCCCCCCCCC(=O)Nc1ccc(O)cc1 | 105% |
| COc1ccc2c(N)ncc(C#Cc3cc(C(=O)Nc4ccc(CN5CCN(C)CC5)c(C(F)(F)F)c4)cnc3C)c2c1 | -51.4% (active) |
| COC(=O)C1CC(=O)N(C(=O)Nc2ccc(Cl)cc2Cl)C1 (stereo not given) | 108% |
| COC(=O)CC(=O)C(=O)OC | 101% |
| COc1ccc(C2=NN(C(=O)c3cc(-c4ccc(C)cc4)nc4ccccc34)C(c3cc(-c4ccccc4)nn3-c3ccccc3)C2)cc1 (stereo not given) | 97.8% |
| O=C(Nc1cccc(Cn2c(=O)[nH]c3ccc(Oc4ncccn4)cc3c2=O)c1)c1ccc(Cl)cc1 | 12.6% |
| CC(=O)Nc1ccc(CC#N)cc1Br | 97.8% |
| CC1=C[C@@H]2c3c(c(O)c(O)c4oc5cc(O)cc(O)c5c(=O)c34)[C@@H](c3cc(O)c(O)c4oc5cc(O)cc(O)c5c(=O)c34)[C@@H]2C(C)(C)C1 | -78% (active) |
| Brc1c(-c2ccncc2)nc2n1CCS2 | 103% |
| CC(C)(C)c1ccc(OCCOC(=O)CBr)cc1 | 97% |
| NC(N)=Nc1ccc(/C=C2\C=Cc3ccccc32)cc1 | 79.6% |
| O=C(Cc1ccccc1[N+](=O)[O-])c1ccc2c(c1)OCO2 | 103% |
| N#Cc1c(N)nc(Nc2nc3ccccc3[nH]2)nc1-c1ccc(Cl)cc1 | 99.9% |
| Oc1ccc(CN(Cc2ccc(C(F)(F)F)cc2)Cc2ccc(O)c3ncccc23)c2cccnc12 | -32.6% (active) |
| CCC(C)C1NC(=O)C(CC(C)C)NC(=O)C(C)NC(=O)C(C(C)C)NC(=O)C(CCCCN)NC(=O)C(CC(C)C)NC(=O)C(C(C)C)NC(=O)[C@H](C)NC(=O)C(C(C)CC)NC(=O)C(CCCN=C(N)N)NC(=O)C(CCCCN)NC(=O)C(CCCN=C(N)N)NC(=O)C(CCCCN)NC(=O)C([C@H](C)CC)NC(=O)C(CCCCN)NC1=O (stereo not given in full) | 1.67% (active) |
| COC(=O)c1ccc(C(=Nc2ccc(N(C)C(=O)CN3CCN(C)CC3)cc2)c2c(O)[nH]c3ccc(C(=O)OC)cc23)cc1 | 36.4% |
| O=C(C(=O)N1CCOCC1)c1ccc(O[C@H]2O[C@H](CO)[C@@H](O)[C@H](O)[C@@H]2O)cc1 | 97.4% |
